The whole screen tested about 420,000 compounds, of which about 50,000 (12%) were called active. Not shown: some 26% with an inconclusive outcome. What follows is part of a selection rich in actives, with near analogues and random picks from the rest. Values without a mark were called inactive. Calls follow the shape of the dose curve; as a rule, active = well fitted inhibition curve with a large enough effect; inconclusive = small, poorly fitted or top-dose-only effect; inactive = flat fitted curve, though single readings scatter.
assay: qHTS for Inhibitors of human tyrosyl-DNA phosphodiesterase 1 (TDP1): qHTS in cells in presence of CPT; settings: chicken DT40 Tdp1-/-;hTDP1 cells + 20 nM CPT, ATP luminescence, 48 h; series mostly up to 46.2 µM; activity change, negative = growth inhibition: at the top concentration; also: nearly all actives have a fitted effect of over 55% in size
Summary of the method: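 Chicken DT40 Tdp1-/- cells complemented with human TDP1, 400 cells/well, exposed to compounds plus 20 nM camptothecin for at least 48 h at 37 C; viability read as ATP content by CellTiter-Glo luminescence.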
% is scaled to controls: 0 for no effect and ±100 for the full control effect; potency is read from the fitted curve at half-maximal effect.

| Structure (SMILES) | activity change, negative = growth inhibition | Potency |
| --- | --- | --- |
| Cc1nnc(NC(=O)Nc2ccc(Cl)c(Cl)c2)s1 |  | 23.1 µM (active) |
| CCOc1ccc(S(=O)(=O)N/N=C(\C)c2ccc(Cl)c(Cl)c2Cl)cc1 | 1.94% |  |
| O=C(NCCOc1ccccc1)c1ccccc1 | 1.35% |  |
| CCCn1c(=N)n(CC(O)COc2ccccc2OC)c2ccccc21 (stereo unspecified) |  | 11.6 µM (active) |
| CC(=O)c1cccc(NC(=O)c2nc(-c3ccccc3)n(-c3cccc(C)c3)n2)c1 |  | 16.4 µM (active) |
| CCN(CCCNC(=O)C1CCN(S(=O)(=O)c2cnc[nH]2)CC1)c1ccccc1 | -22% |  |
| O=c1[nH]snc1-c1c(Cl)cccc1Cl | 6.18% |  |
| CCn1c(CNC(=O)c2ccc(OC)c(OC)c2)nnc1SCC(=O)Nc1ccccc1 | 12.4% |  |
| O=C(O)C(O)[C@@](O)(Cc1ccc(O)cc1)C(=O)O (stereo partly specified) | -10.6% |  |
| NS(=O)(=O)c1ccc(NC(=O)COC(=O)c2c3c(nc4ccccc24)/C(=C\c2ccc4c(c2)OCO4)CCC3)cc1 |  | 18.4 µM (active) |
| Cc1[nH]nc(-c2ccc(OCc3cnn(-c4ccccc4)c3)cc2O)c1Oc1ccc(Cl)cc1 |  | 18.4 µM (active) |
| CCN(CC)C(=O)C1=C(C)N(Cc2ccc(OC)cc2)C(=O)C(CC(=O)NCc2ccco2)C1 (stereo unspecified) | -18.4% |  |
| O=C(N/N=C\c1cccnc1)c1cc(-c2ccccc2)nc2c(Cl)cccc12 |  | 10.3 µM (active) |
| COc1ccc(C(=O)NCCCN2CCOCC2)cc1Br | -0.798% |  |
| c1ccc2c(NC3C4CC5CC(C4)CC3C5)nc(N3CCOCC3)nc2c1 (stereo unspecified) |  | 10.3 µM (active) |
| O=C(COc1ccc(-c2ccccc2)cc1)NN=C1CCCC1 | 6.33% |  |
| CCCc1nc2ccccc2c(C(=O)OCc2nnc(-c3cc(OC)c(OC)c(OC)c3)o2)c1CC |  | 16.4 µM (active) |
| COc1cc(NC(=O)c2cc3ccc4cccnc4c3[nH]2)cc(OC)c1OC | 3.24% |  |
| CN1C(=O)c2ccc(C(=O)Nc3ccc(Br)cn3)cc2C1=O | -2.38% |  |

| Structure (SMILES) | activity change, negative = growth inhibition | Potency |
| --- | --- | --- |
| CN1CCN(C(=O)c2cnn(-c3ccccc3)c2NC(=O)c2ccc([N+](=O)[O-])cc2)CC1 | -6.48% |  |
| Cc1cc(C)cc(OCC(=O)Nc2cc(NC(=O)COc3cc(C)cc(C)c3)cc(C(=O)O)c2)c1 | -4.62% |  |
| O=C(C(Cl)Cl)N1CCN(c2ccccn2)CC1 | 6.47% |  |
| CCOC(=O)c1c(-c2ccc(-c3ccccc3)cc2)csc1NC(=O)CCC(=O)O | -2.59% |  |
| O=C1OC(Oc2ccc(Br)cc2)(c2ccccc2)c2ccccc21 (stereo unspecified) | -0.929% |  |
| O=S1(=O)CC(N2CCN(Cc3ccccc3F)CC2)CN1Cc1cn(Cc2ccccc2)nn1 (stereo unspecified) | -28.2% |  |
| COc1ccccc1OCC(=O)OCc1cc(-c2ccco2)on1 | -10.3% |  |
| CC(C)C(C(=O)NCc1ccco1)N(CC1CCCO1)C(=O)CNS(=O)(=O)c1ccc(F)cc1 (stereo unspecified) | 1.31% |  |
| O=C(NCc1ccncc1)C(=O)NCc1ccco1 | -14.1% |  |
| CC1OC(OCC2OC(Oc3c(-c4ccc(O)c(O)c4)oc4cc(O)cc(O)c4c3=O)C(O)C(O)C2O)[C@@H](O)C(O)C1O (stereo partly specified) | 17.3% |  |
| Cc1ccc(S(=O)(=O)NCCC(c2ccccc2)c2ccccc2)cc1C(=O)O | 7.68% |  |
| COc1ccc(CCNC(=S)N2CCN(S(=O)(=O)c3ccc(Cl)cc3)CC2)cc1 | -3.02% |  |
| CN(CCN1CCOCC1)Cc1nc(-c2ccc3c(c2)OCO3)no1 | 1.76% |  |
| COCC(C)NCc1cc(Br)ccc1OC (stereo unspecified) | 2.79% |  |
| CCOc1ccc(C(O)Cn2c(=N)n(CCN3CCCCC3)c3ccccc32)cc1 (stereo unspecified) |  | 20.6 µM (active) |
| COC(=O)c1ccc(NC(=O)CSc2nc(N)c(NC(=O)c3ccc(Br)o3)c(=O)[nH]2)cc1 | 1.82% |  |
| CCc1cc2c(NC(Cc3ccccc3)C(=O)O)ncnc2s1 (stereo unspecified) | -3.93% |  |
| CC1CCN(S(=O)(=O)c2ccc(S(=O)(=O)NCc3cccnc3)cc2)CC1 | 3.59% |  |
| Cc1ccc(OCC(=O)NCCCNC(=O)c2ccco2)cc1C | 11% |  |

| Structure (SMILES) | activity change, negative = growth inhibition | Potency |
| --- | --- | --- |
| O=C(NCc1nnnn1-c1ccc(Cl)cc1)c1ccc([N+](=O)[O-])o1 |  | 18.4 µM (active) |
| COc1ccc(OC)c(-n2nnc3c(sc4nc(C)c(Br)c(C)c43)c2=O)c1 | -1.52% |  |
| CSc1ncnc2c1ncn2CCCNCc1cccs1 | 5.05% |  |
| CCOc1cc(/C=N/O)ccc1OCc1ccccc1F | 2.25% |  |
| NC(=O)c1oc2ccccc2c1NC(=O)Cc1ccccc1 | 6.31% |  |
| CN1OC[C@@H]2CN(C(=O)c3cccc4ccccc34)[C@H](c3ccc(N4CCCCC4)cc3)C[C@@H]21 | -8.28% |  |
| CC(=O)N/C(=C\c1ccccc1)C(=O)OC(C)C(=O)N(C)c1ccccc1 (stereo unspecified) | 9.34% |  |
| N#C/C(=C\N1CCOCC1)S(=O)(=O)c1ccc(Cl)cc1 | -4.67% |  |
| CCn1nc(C)c(CNC(=O)C2CCC(=O)N(Cc3cccc(F)c3)C2)c1C (stereo unspecified) | -11.6% |  |
| O=C(Oc1c(-c2ccco2)oc2ccccc2c1=O)c1cccnc1 |  | 16.4 µM (active) |
| Cc1ccc2nc(CNC(=O)c3ccccc3)[nH]c2c1 | 9.98% |  |
| O=C1c2ccccc2C(c2nc3ccccc3[nH]2)N1c1ccccc1 (stereo unspecified) | 24.2% |  |
| COc1ccc(Cl)cc1-n1c(=S)sc2c(=O)n(-c3ccc(F)cc3)c(SCC(=O)O)nc21 | 0.94% |  |
| CC1C(C)N(C(=O)CCl)c2ccccc2N1C(=O)CCl (stereo unspecified) |  | 0.58 µM (active) |
| CC(C)[C@H](NC(=O)N1c2ccccc2NC(=O)[C@@H]1C(C)C)C(=O)N[C@H](C(=O)O)c1ccccc1 | -2.73% |  |
| CCOC(=O)N(Cc1ccccc1)C1CC1 | 0.287% |  |
| COc1ccc(CSc2nnnn2-c2ccc(O)cc2)cc1F | -50.4% |  |
| Cc1nnc(C(=O)NC(C)(C)c2nc(C(=O)NCc3ccc(F)cc3)c(O)c(=O)n2C)o1 | -17.6% |  |
